According to PubChem BioAssay AID493078 (National Center for Advancing Translational Sciences (NCATS), 2011):
This is one part of the list. Where a call stands in place of a potency, no number is given. Inconclusive results are not listed. Calls of active or inactive are those of the source. The call rests on the fitted dose curve; in most records, active means well fitted activation curve with a large enough effect; inconclusive means small, poorly fitted or top-dose-only effect; inactive means flat fitted curve, though single readings scatter. Where a SMILES comes first, the peptide text is derived from it. The star is where a group is joined. OPac = O=C(CO*)c1ccccc1; Bz = O=C(c1ccccc1)*

Each compound was assayed against Thyrotropin-releasing hormone receptor (Homo sapiens) (UniProt P34981) (assay: qHTS for Small Molecule Agonists and Allosteric Enhancers of Human TRH Receptor: Confirmation Screen for Agonists). Conditions: TRHR-expressing cells, agonist activation read-out; series mostly up to 46.1 µM.
Source text: NIH Chemical Genomics Center [NCGC]
NIH Molecular Libraries Probe Centers Network [MLPCN]
Assay Submitter (PI): Marvin Gershengorn
This project aims to identify small drug-like molecules that activate (agonists) the thyrotropin releasing hormone (TRH) receptor (TRHR) or enhance its TRH-stimulated activity (allosteric enhancers). TRHR, a drug-accessible cell surface receptor expressed in specific brain regions, and its ligand TRH have been implicated in several central nervous system disorders, including depression and anxiety. Small molecule TRHR agonists or allosteric enhancers that are metabolically stable and able to cross the blood-brain barrier might serve as probes to elucidate the roles of brain TRH receptors in animal models, and might be valuable as lead compounds for the development of drugs to treat patients with central nervous system disorders.
Upon TRHR-Gq activation in TRHR cells, intracellular calcium is released from stores in the endoplasmic reticulum.
For the HTS assay freshly prepared cells are plated at a density of 2000/well in 3 ul of complete DMEM medium containing 10% serum in 1536-well plates and cultured over night at 37 C in a humidified incubator with 5% CO2. The next day, 2 ul of a no wash calcium dye (ABD Bioquest) was added to the cells and plates were incubated at room temperature for 1 hour. For the assay, assay plates were loaded into the FDSS kinetic plate reader. A 10 cycle (1 second/cycle) baseline measurement is taken and then the FDSS online 1536 pintool delivers 23 nl of compound library (as well as TRH controls) to the plate. The plate is measured for kinetically at 1 cycle/sec for 180 seconds and is considered to be the agonist portion of the assay (eg, compounds which activate a positive calcium response during this portion are flagged as potential agonists). Following the 180 second read, 1 ul of either an EC20 (positive modulation assay) is delivered by an onboard pipette head. Measurements are taken kinetically for an additional 180 seconds.
TRHR FDSS Screening Protocol
1. Reagent, 3 uL 2000 cells/well 1536 TC treated Black plate in media containing 10% FCS
2. Time, 18 hours, 33.5C 5% CO2 (cells grown at 37C)
3. Reagent, 2 uL ABD fluo-8 Ca dye
4. Time, 30 min-1.5hrs hours, Room temp (6 plates/batch)
5. Detector, EX 480/EM 530C, FDSS 10 cycles baseline (1sec/cycle)
6. Compound, 23 nL of stock solution from library
7. Detector, EX 480/EM 530C, FDSS 230 cycles (1sec/cycle) Agonist mode
8. Compound, 1 ul EC20 of TRH made up in HEPES HBSS, 10 nM final
9. Detector, EX 480/EM 530C, FDSS 100 cycles (1sec/cycle) Potentiator mode
Further: nearly all actives have a fitted effect of over 75% in size.
Potency means the concentration at half of the fitted maximal effect.

Thyrotropin-releasing hormone receptor (Homo sapiens), sequence (P34981 whole entry, looked up): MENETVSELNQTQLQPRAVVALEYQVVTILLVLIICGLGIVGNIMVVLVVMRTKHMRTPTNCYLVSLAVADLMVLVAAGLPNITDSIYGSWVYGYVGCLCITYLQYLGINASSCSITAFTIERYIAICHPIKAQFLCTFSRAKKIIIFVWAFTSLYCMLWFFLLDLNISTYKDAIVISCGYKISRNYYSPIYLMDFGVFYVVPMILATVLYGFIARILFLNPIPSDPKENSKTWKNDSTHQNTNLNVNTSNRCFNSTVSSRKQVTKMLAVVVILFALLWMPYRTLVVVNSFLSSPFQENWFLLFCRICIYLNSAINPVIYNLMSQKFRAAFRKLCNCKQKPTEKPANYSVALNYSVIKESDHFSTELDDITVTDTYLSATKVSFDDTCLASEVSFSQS

Compound | Potency
CCOC(=O)C1=C(O)/C(=C/c2cc(C)n(-c3ccccc3)c2C)N=C1C | inactive
Cc1cc(S(=O)(=O)c2cc3ccc(O)c(C)c3oc2=O)ccc1F | 20.6 µM (active)
CCc1ccccc1NC(=O)/C(=C/c1ccccc1)c1ccccc1 | inactive
CC(C)c1nnc(NC(=O)CCC(=O)N2CCN(c3cccc(Cl)c3)CC2)s1 | inactive
CC(=O)c1cc(NC(=O)c2ccccc2)c(=O)oc1/C=C/N(C)C | 20.6 µM (active)
COc1ccc(OCc2n[nH]c(=S)n2N)cc1 | inactive
COc1ccc(CCn2ccc(O)c(Cc3ccc(Cl)cc3Cl)c2=O)cc1OC | inactive
CCOc1ncccc1C(=O)OCC(=O)N1c2ccccc2CC1C (stereo not given) | inactive
O=C(/C=C/c1ccc(N2CCOCC2)cc1)c1ccccc1 | 20.6 µM (active)
CN(C(=O)CSc1nnc(Nc2ccccc2)s1)C1CCS(=O)(=O)C1 (stereo not given) | inactive
Cc1c(/C=N\NC(=O)c2cc3ccccc3o2)c2ccccc2n1C | inactive
O=c1o[nH]c(-c2ccccc2)c1N=Nc1c(F)cccc1Cl | inactive
COc1cc(C2C3=C(CCCC3=O)OC3=C2C(=O)CCC3)ccc1OCC(=O)Nc1ccccc1 | inactive
NS(=O)(=O)c1cccc(NC(=O)CSc2nc3ccccc3n2-c2ccccc2)c1 | inactive
c1cnc(N2CCN(c3ccc4ccccc4n3)CC2)nc1 | inactive
C/C(=N/OC(=O)c1ccc(Br)cc1)c1ccc(C)cc1 | inactive
Cc1csc(CN(C)C(=O)CC2C(=O)NCCN2CC(C)(C)C)n1 (stereo not given) | inactive
Cc1ccc(Cl)c(OCC(=O)N2CCc3ccccc3C2)c1 | inactive
CSc1nnnn1-c1c(C)cc(C)cc1C | inactive
C/C(=C\c1ccco1)CN1CCC(N2CCC(C(=O)N3CCOCC3)CC2)CC1 | inactive

Compound | Potency
Cc1ccc(-c2cn(S(=O)(=O)c3cccc([N+](=O)[O-])c3)nc2N)cc1 | inactive
O=C1C(=O)N(CCCO)C(c2ccccc2)/C1=C(\O)c1ccc(Br)cc1 (stereo not given) | inactive
O=C(CN1C(=O)c2cccc3cccc1c23)Nc1ccccc1 | inactive
CC1=C(C)CC(C(=O)NC(C)CCc2ccccc2)C(C(=O)O)C1 (stereo not given) | inactive
COc1ccc(Cl)cc1NC(=O)CN(C)Cc1ccc(OC)c(OC)c1 | inactive
Cc1nn(Cc2ccccc2)c(C)c1C(=O)N1CCN(CC(=O)Nc2ccccc2Cl)CC1 | inactive
Cc1cc(C(=O)CCl)c(C)n1CC1COc2ccccc2O1 (stereo not given) | inactive
COC(=O)c1cc(N2CCNCC2)nc2ccccc12 | inactive
O=c1[nH]c2cccnc2n(CCNc2ncc(C(F)(F)F)cc2Cl)c1=O | inactive
NC(N)=Nc1nc(-c2ccccc2)c2cc(Cl)ccc2n1 | inactive
CC1(C)Cc2c(cnn2-c2cccc(F)c2)C(NC(=O)c2cc[n+]([O-])cc2)C1 (stereo not given) | inactive
CCc1nnc(NC(=O)[C@@H](NC(=O)c2cccc(C)c2)C(C)C)s1 | inactive
Cn1cccc1C1(C(F)(F)F)NCCNC1=O (stereo not given) | inactive
COc1cc(/C=C(\C#N)c2nc3ccccc3[nH]2)ccc1O | 20.6 µM (active)
N#Cc1ccc(Oc2cc(C(F)(F)F)nc(-c3ccccn3)n2)cc1 | inactive
CCOc1cc(CN2CCCC(CO)(Cc3ccc(F)cc3F)C2)ccc1OC (stereo not given) | inactive
O=C(Nc1ccccc1)c1cccnc1Nc1ccccc1 | inactive
Cc1cccn2c(=O)c3cc(C(=O)NC4CCCCC4)sc3nc12 | inactive
O=C(CNC(=O)c1ccccc1)NCC(=O)OCC(=O)c1ccccc1 (Bz-Gly-Gly-OPac) | inactive
CC(=O)n1c(C=Nc2ccccc2)c(O)c2ccccc21 | 20.6 µM (active)
